About 2,000 (0.91%) of roughly 220,000 compounds were called active. Not shown: some 2% with an inconclusive outcome. The list is a sample of the results. Measured potencies and affinities stand elsewhere. A number with no mark means an inactive call. Cut-off read from the data, not from the text of the source: inconclusive = inhibition above about 80% without an active follow-up result; inactive = below that; test concentration not stated here.

The nature of this test: M. tuberculosis H37Rv growth inhibitors, H37Rv strain (AID 1626).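 Note: bacteria incubated seven days before Alamar blue readout; 0% = bacteria only wells and 100% = bacteria with antibiotic wells.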 As to conditions: stronger effect = higher value, concentration not given here.
For orientation: inhibition means the relative decrease from the control value, in per cent. As to `CN(C)C(CNC(=S)Nc1ccccc1Cl)c1cccnc1` (centres undefined), the inhibition was 7.94%. With `CCOC(=O)c1ccc(NC(=O)C(=O)NCC2CCCO2)cc1` (centres undefined), the inhibition was 65.4%.

Consider `CCCCOC(=O)c1ccc(NC(=O)C(=O)NCC2CCCO2)cc1` (centres undefined), for which the inhibition was 34.8%. As for `COc1ccc(Br)c2oc(S)cc(=O)c12`, the figure is -4.76%; as for `CCN(CC)C(=O)C1CCCN(Cc2ccc(F)c(F)c2)C1` (centres undefined), -6.74%. Next, `CCC(CC)C(=O)Nc1ccc([N+](=O)[O-])cn1`: 1.14%; `CCCc1nc(SCC(=O)Nc2cc(C)on2)c2c(=O)n(C)c(=O)n(C)c2n1`: 5.55%; `Cn1c(Cl)nc2ccccc21`: -1.9%.

`CN(C)c1ccc(-c2nc3ccccc3n2C)cc1`: the inhibition was -2.73%. `Cc1ccc(NCc2nc3ccccc3n2C)cc1`: the inhibition is 6.89%. As for `Cn1c(CNc2ccccc2)nc2ccccc21`, the figure is 5.08%; as for `Cc1cccc(NCc2nc3ccccc3n2C)c1`, -0.92%. With `CCCCn1c(/N=C/c2ccc(N(C)C)cc2)nc2ccccc21`, the inhibition was -13.8%.

`CC(=O)Nc1nc(=S)n(-c2ccccc2)[nH]1`: the inhibition was -1.91%.

With `COC(=O)C1CCN(C(=O)COC(=O)CC(NC(C)=O)c2ccccc2)CC1` (centres undefined), the inhibition was -3.65%. As to `Fc1cccc2sc(N3CCCCC3)nc12`, the inhibition is -9.23%. For `COc1ccccc1NC(=O)CCc1nc(-c2ccccc2F)no1`, the inhibition is 2%.

As for `O=C(NC1=NC2CCCCC2N1)c1ccccc1` (centres undefined), the inhibition is 1.79%. On to `Cc1ccc(C2=Nc3ccccc3N=C(c3ccc([N+](=O)[O-])cc3)C2)c(O)c1`, for which the inhibition is 0.53%. As for `Cc1ccc(O)c(C2=Nc3ccccc3N=C(c3cccc([N+](=O)[O-])c3)C2)c1`, the figure is 3.86%; as for `CCc1cccc(CC)c1NC(=S)Nc1cccc(Cl)c1Cl`, 2.37%; as for `CCCn1nc(C(=O)Nc2nc3ccccc3[nH]2)c2ccccc2c1=O`, 59.6%. Next, `CCn1c(=O)c(C(=O)Nc2ccccn2)c(O)c2ccccc21`: -3.43%. Consider `CCn1c(=O)c(-c2nc3ccccc3[nH]2)c(O)c2ccccc21`, for which the inhibition was 43.3%. As for `CCCCCn1c(=O)c(-c2nc3ccccc3[nH]2)c(O)c2ccccc21`, the figure is 52.9%; as for `CC1Cc2ccccc2N1C(=O)c1ccc(N2CCCC2)c([N+](=O)[O-])c1` (centres undefined), 4.46%. Next, `CCN(C(=O)CSc1nc(-c2ccccc2)c(-c2ccccc2)[nH]1)C1CCS(=O)(=O)C1` (centres undefined): 0.12%; `CSc1ncccc1C(=O)OCC(=O)N(CC(C)C)C1CCS(=O)(=O)C1` (centres undefined): -5.78%. Next, `CCCn1c(SCC(=O)Nc2ccc(OC)cc2[N+](=O)[O-])n[nH]c1=O`: 1.11%; `O=C1Nc2ccccc2N(O)N1c1ccc(Cl)cc1`: -3.86%. As to `O=C(C1=C[C@@H](C2CC2)C[C@@H](OCc2ccc(CO)cc2)O1)N1CCN(Cc2ccccc2)CC1`, the inhibition is 0.13%. In the case of `O=C(CCC(=O)N1CCN(c2ccccn2)CC1)Nc1nnc(C(F)(F)F)s1`, the inhibition was -6.15%. Regarding `COc1ccccc1N1CCN(C(=O)COc2ccc(S(=O)(=O)NC(C)(C)C)cc2)CC1`, the inhibition was 0.98%. Next, `CN1CC=C(c2c[nH]c3ccccc23)CC1`: -7.46%. As to `O=C(Nc1ccc2c(c1)OCO2)c1ccc(Br)s1`, the inhibition is 9.98%. As for `O=C(Nc1nnc(-c2ccco2)o1)c1ccc(N2C(=O)CCC2=O)cc1`, the figure is -1.43%; as for `CCC(=O)Nc1nnc(-c2ccco2)o1`, 10.2%; as for `O=C(Nc1nnc(-c2ccco2)o1)C1CC1`, 4.4%. Next, `CC(=O)Nc1nnc(-c2ccco2)o1`: 0.62%; `Cc1nn(-c2ccccc2)c(C)c1C(=O)Nc1ccc(N2CCOCC2)cc1`: -4.12%.

On to `CN(C)S(=O)(=O)c1ccc(C(=O)Nc2nnc(-c3ccco3)o2)cc1`, for which the inhibition was -14.7%.

For the compound `O=C(Nc1nnc(-c2ccco2)o1)c1ccc(S(=O)(=O)N2CCCC2)cc1`, the inhibition was 41.6%.

In the case of `CCN(c1ccccc1)S(=O)(=O)c1ccc(C(=O)Nc2nnc(-c3ccco3)o2)cc1`, the inhibition was 61.3%. As for `COCCCNC(=O)CN(c1cc(Cl)ccc1OC)S(=O)(=O)c1ccc(C)c([N+](=O)[O-])c1`, the inhibition is -9.07%. For `O=C(c1ccco1)N1CCN(c2ccc(S(=O)(=O)N3CCCC3)cc2)CC1`, the inhibition was -12.6%. Next, `Cc1ccc(NCCNc2ccc(C)cc2)cc1`: 5.4%; `C[N+](C)(CC#Cc1ccccc1)CC(=O)c1ccc(Cl)cc1`: 0.9%.

Take `Cc1ccc(-c2cc(C(=O)N/N=C/c3c(C)nn(C)c3C)c3ccccc3n2)c(C)c1`: the inhibition was -2.59%. As for `CCCc1nnc2n1N=C(c1ccc([N+](=O)[O-])cc1)CS2`, the figure is 3%. As for `O=C(Cc1ccccc1)Nc1nnc(-c2ccco2)o1`, the inhibition was 1.37%. As for `Cn1nnc(NC(=O)c2ccc3ccccc3c2)n1`, the figure is 0.14%; as for `O=C(COc1ccccc1)Nc1nnc(-c2ccco2)o1`, -3.85%; as for `O=C(Nc1ccncc1)c1ccc2ccccc2c1`, 1.37%. As for `Cc1cccc(C(=O)Nc2nnc(-c3ccncc3)o2)c1`, the figure is 62.6%; as for `O=C(Nc1nnc(-c2ccco2)o1)c1cccc(N2C(=O)CCC2=O)c1`, 2.38%. As for `Cc1cccc(C)c1NC(=O)c1ccc([N+](=O)[O-])s1`, the figure is 11.5%; as for `Cc1cccc(NC(=O)c2ccc([N+](=O)[O-])s2)c1C`, 53.1%; as for `COc1ccc(OC)c2c(C)cc(N3CCN(C(=O)c4ccc(F)cc4)CC3)nc12`, 8.6%. As to `O=C(/C=C/c1ccco1)Nc1ccccc1N1CCCCC1`, the inhibition was 10.2%.

For the compound `Cc1c(NC(=S)N/C(=N/S(=O)(=O)c2ccc(Cl)cc2)c2ccccc2)c(=O)n(-c2ccccc2)n1C`, the inhibition is 3.87%.

On to `Cc1ccc(S(=O)(=O)Nc2cccc(C(=O)Nc3cc(C)ccn3)c2)cc1`, for which the inhibition is 7.87%. Next, `Cc1ccc(C2=NC3(CCCCCC3)NC2=S)cc1`: 7.91%. In the case of `Clc1cccc(-c2ccc(C=Nc3ccc(N4CCOCC4)cc3)o2)c1`, the inhibition is 32.1%.

`Cc1ccc(Cl)cc1-c1ccc(C=Nc2ccc(N3CCOCC3)cc2)o1`: the inhibition was 9.51%.
